# Inconclusive results are not listed. Where a call stands in place of a potency, no number is given. Activity calls are given as the source filed them. Calls come from the whole dose curve.
# Target: Vitamin D3 receptor (Homo sapiens) (UniProt P11473)
# Experiment: qHTS assay to identify small molecule agonists of the vitamin D receptor (VDR) signaling pathway (AID 743222)
# Settings: HEK293T VDR-UAS-bla, beta-lactamase FRET ratio, 16 h; series mostly up to 63.5 µM
# Excerpt: National Center for Advancing Translational Sciences [NCATS]
# NIH Chemical Genomics Center [NCGC]
# U.S. Environmental Protection Agency [EPA]
# National Institutes of Environmental Health Sciences [NIEHS]
# National Toxicology Program [NTP]
# U.S. Food and Drug Administration [FDA]
# The vitamin D receptor (VDR), a member of nuclear hormone receptor superfamily, plays a critical role in calcium homeostasis and bone metabolism. It is also involved in cell differentiation and growth, and thrombogenicity.
# Tox21 Assay Protocol Summary:
# VDR-bla cells were dispensed at 2,000 cells/6 uL/well into black wall/clear-bottom 1536-well plates using a Multidrop Combi (Thermo Fisher Scientific, Waltham, MA) dispenser. After the assay plates were incubated at a 37C and 5% CO2 for 4 h, 23 nL of compounds dissolved in DMSO, positive controls or DMSO only was transferred to the assay plate by a Pintool station (Kalypsys, San Diego, CA). The plates were incubated at 37C and 5% CO2 for 16 h. After 1 uL of LiveBLAzerTM B/G FRET substrate was added using a Bioraptr Flying Reagent Dispenser (FRD) workstation (Beckman Coulter, Indianapolis, IN, USA), the plates were incubated at room temperature for 2 h, and fluorescence intensity was measured by an Envision plate reader (PerkinElmer, Shelton, CT).
# Vitamin D3 receptor (Homo sapiens), sequence (P11473 whole entry, looked up): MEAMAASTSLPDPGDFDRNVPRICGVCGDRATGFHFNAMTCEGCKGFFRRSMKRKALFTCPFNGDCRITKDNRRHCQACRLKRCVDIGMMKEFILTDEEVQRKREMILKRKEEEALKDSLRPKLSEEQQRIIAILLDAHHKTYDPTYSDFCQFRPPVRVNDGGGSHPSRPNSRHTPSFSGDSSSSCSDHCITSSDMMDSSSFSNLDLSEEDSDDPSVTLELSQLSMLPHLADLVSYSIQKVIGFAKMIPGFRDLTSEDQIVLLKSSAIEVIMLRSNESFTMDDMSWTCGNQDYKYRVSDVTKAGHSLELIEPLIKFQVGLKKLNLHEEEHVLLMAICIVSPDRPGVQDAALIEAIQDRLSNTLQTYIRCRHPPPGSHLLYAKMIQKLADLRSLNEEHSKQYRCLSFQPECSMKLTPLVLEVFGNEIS
row,SMILES,Potency
1,COC(=O)C1=C(C)NC(C)=C(C(=O)O[C@@H]2CCCN(Cc3ccccc3)C2)[C@@H]1c1cccc([N+](=O)[O-])c1,inactive
2,c1csc(SSc2cccs2)c1,inactive
3,CCCCCC[C@@H](O)C/C=C\CCCCCCCC(=O)OCC(O)CO (stereo not given in full),inactive
4,CO/N=C(/C(=O)N[C@@H]1C(=O)N2C(C(=O)O)=C(COC(N)=O)CS[C@H]12)c1ccco1,inactive
5,CCCCC(CC)COP(=O)(O)O (stereo not given),inactive
6,Cc1cccc(N(C)C(=S)Oc2ccc3c(c2)CCC3)c1,inactive
7,CC/C=C1/OC(=O)c2ccccc21,inactive
8,CCc1ccccc1,inactive
9,CC(C)=CCC1C(=O)N(c2ccccc2)N(c2ccccc2)C1=O,inactive
10,O=c1[nH]ncc2ccccc12,inactive
11,C=C1c2cccc(O)c2C(O)=C2C(=O)[C@]3(O)C(O)=C(C(N)=O)C(=O)[C@@H](N(C)C)[C@@H]3[C@@H](O)[C@H]12,inactive
12,CC(=O)OCC[N+](C)(C)C,inactive
13,C[C@@H](CN(C)C)CN1c2ccccc2Sc2ccccc21,inactive
14,Clc1cc(Cl)nc(Cl)n1,inactive
15,Cc1cc(C)cc(N)c1,inactive
16,CC(C)(c1ccccc1)c1ccccc1,inactive
17,COc1ccccc1N1CCN(CC(O)COc2cccc3ccccc23)CC1 (stereo not given),inactive
18,Clc1ccc(Nc2nnc(Cc3ccncc3)c3ccccc23)cc1,inactive
19,OCCOCC#CCOCCO,inactive
20,Oc1c(I)cc(I)c2cccnc12,inactive

row,SMILES,Potency
1,CCC(OCCCOC)OC(C)=O (stereo not given),inactive
2,CC(=O)Nc1ccc(C)cc1C,inactive
3,O=C1c2ccccc2C(=O)C1c1nc2ccccc2c(Br)c1O,inactive
4,C1C[C@@H]2[C@H]3CC[C@H](C3)[C@@H]2C1,inactive
5,CC1(C)[C@H](C(=O)O)N2C(=O)C[C@H]2S1(=O)=O,inactive
6,OC1(c2ccccc2)CCNCC1,inactive
7,CC(C)C(O)(c1ccc(OC(F)(F)F)cc1)c1cncnc1 (stereo not given),inactive
8,CC(=O)c1ccc([N+](=O)[O-])cc1,inactive
9,c1ccc2sc(SN(C3CCCCC3)C3CCCCC3)nc2c1,inactive
10,O=C1c2ccccc2C(=O)C1(O)O,inactive
11,CCCCCC#CC(=O)OC,inactive
12,CCCCCCC(C)(C)C(=O)O,inactive
13,CCCCCCNC(=O)n1cc(F)c(=O)[nH]c1=O,inactive
14,N#CCc1ccc(Cl)cc1Cl,inactive
15,O=Cc1c2ccccc2c(Cl)c2ccccc12,inactive
16,CCOC(=O)/C=C/C(=O)OCC,inactive
17,CCCCCCCCN,inactive
18,CCCCN1CCCC1C(=O)Nc1c(C)cc(C)cc1C (stereo not given),inactive
19,Cc1cscn1,inactive
20,CN(C)CCC=C1c2ccccc2C=Cc2ccccc21,inactive

# Source: PubChem BioAssay (Tox21)
